Experimental data: PubChem BioAssay (EPA / NIEHS)
Activity calls are given as the source filed them. The calls were made as follows: active = hit-call score of the fitted dose curve at least 0.9, where 1 is the maximum; inactive = score below 0.9.

Columns and labels:
Details in all cases: mRNA level, 48 h; actives raise or lower the signal
[1] = read-out: Glutathione S-Transferase (GSTA2), GSTA2 (gene 2939); assay: LTEA_HepaRG_GSTA2: Life Technologies and Expression Analysis (LTEA) Assay for Glutathione S-Transferase (GSTA2) using HepaRG (AID 2283497)
How it was run: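 HepaRG, 48 h dosing, 8-pt half-log CRC from 100 uM, 0.5% DMSO vehicle, n=2; RNA → Fluidigm TaqMan qRT-PCR; GSTA2 vs ACTB/GAPDH/POLR2A; gain/loss fit vs DMSO.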

[2] = read-out: growth arrest and DNA damage 45 (GADD45G), GADD45G (gene 10912); assay: LTEA_HepaRG_GADD45G: Life Technologies and Expression Analysis (LTEA) Assay for growth arrest and DNA damage 45 (GADD45G) using HepaRG (AID 2283499)
How it was run: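 HepaRG, 48 h exposure, top 100 uM, half-log 8-point series, 0.5% DMSO vehicle, duplicates. Readout: GADD45G transcript by qRT-PCR (Fluidigm array), housekeeping-normalised (ACTB/GAPDH/POLR2A). Bidirectional curve fit vs DMSO baseline.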

[3] = read-out: Glutamate-cysteine ligase regulatory (GCLM), GCLM (gene 2730); assay: LTEA_HepaRG_GCLM: Life Technologies and Expression Analysis (LTEA) Assay for Glutamate-cysteine ligase regulatory (GCLM) using HepaRG (AID 2283500)
How it was run: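 Differentiated human HepaRG cells exposed 48 h in serum-free induction medium to 8-point half-log concentrations (top 100 uM, 0.5% DMSO), in duplicate. GCLM mRNA quantified by qRT-PCR, normalized to ACTB, GAPDH, POLR2A; bidirectional fitting versus DMSO.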

[4] = read-out: Glutathione S-transferase M3 (GSTM3), GSTM3 (gene 2947); assay: LTEA_HepaRG_GSTM3: Life Technologies and Expression Analysis (LTEA) Assay for Glutathione S-transferase M3 (GSTM3) using HepaRG (AID 2283501)
How it was run: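 qRT-PCR read-out of GSTM3 transcript, normalized to three housekeeping genes, from human HepaRG cells after 48 h chemical exposure. Eight-point half-log series, top 100 uM, 0.5% DMSO vehicle; gain or loss fitted relative to DMSO baseline.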

[5] = read-out: Heat shock 70 kDa protein 1 (HSPA1A), gene 3303; assay: LTEA_HepaRG_HSPA1A: Life Technologies and Expression Analysis (LTEA) Assay for Heat shock 70 kDa protein 1 (HSPA1A) using HepaRG (AID 2283502)
How it was run: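 Differentiated human HepaRG cells in serum-free induction medium were exposed in duplicate for 48 h to eight concentrations (top 100 uM, half-log steps, 0.5% DMSO). HSPA1A mRNA was quantified by qRT-PCR, normalized to ACTB, GAPDH and POLR2A, and fitted bidirectionally against DMSO.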

[6] = read-out: Hypoxia-inducible factor 1-alpha (Homo sapiens) (UniProt Q16665); assay: LTEA_HepaRG_HIF1A: Life Technologies and Expression Analysis (LTEA) Assay for Hypoxia-inducible factor 1 (HIF1A) Trancription factor using HepaRG (AID 2283503);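 also: HIF1A transcript by TaqMan qRT-PCR normalized to ACTB GAPDH and POLR2A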
How it was run: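 HepaRG, 48 h exposure, 8-pt half-log series from 100 uM, 0.5% DMSO vehicle, duplicates. Readout: HIF1A transcript by qRT-PCR (Fluidigm array), housekeeping-normalised. Bidirectional curve fit vs DMSO baseline.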

[7] = read-out: 3-Hydroxy-3-Methylglutaryl-CoA Synthase 2 (HMGCS2), HMGCS2 (gene 3158); assay: LTEA_HepaRG_HMGCS2: Life Technologies and Expression Analysis (LTEA) Assay for 3-Hydroxy-3-Methylglutaryl-CoA Synthase 2 (HMGCS2) using HepaRG (AID 2283504)
How it was run: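 qRT-PCR read-out of HMGCS2 transcript, normalised to three housekeeping genes, in HepaRG cells after 48 h chemical exposure. Eight-point curves from 100 uM, half-log dilutions, 0.5% DMSO vehicle; gain or loss fitted relative to DMSO baseline.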

HGF (gene 3082) = assay: LTEA_HepaRG_HGF: Life Technologies and Expression Analysis (LTEA) Assay for Hepatocyte Growth Facto (HGF) using HepaRG (AID 2283505)
How it was run: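 HepaRG, 48 h dosing, 8-pt half-log series from 100 uM in 0.5% DMSO, duplicates. Readout: TaqMan qRT-PCR of HGF mRNA, housekeeping-normalized; bidirectional curve fit vs DMSO baseline.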

[8] = read-out: Insulin Like Growth Factor 1 (IGF1), IGF1 (gene 3479); assay: LTEA_HepaRG_IGF1: Life Technologies and Expression Analysis (LTEA) Assay for Insulin Like Growth Factor 1 (IGF1) using HepaRG (AID 2283506)
How it was run: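 Differentiated human HepaRG cells were dosed for 48 h in serum-free induction medium with 0.5% DMSO, eight half-log concentrations up to 100 uM, in duplicate. IGF1 mRNA was quantified by qRT-PCR normalized to ACTB, GAPDH, POLR2A; bidirectional fitting versus DMSO.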

[9] = read-out: Intercellular Adhesion Molecule 1 (ICAM1), ICAM1 (gene 3383); assay: LTEA_HepaRG_ICAM1: Life Technologies and Expression Analysis (LTEA) Assay for Intercellular Adhesion Molecule 1 (ICAM1) using HepaRG (AID 2283507)
How it was run: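 HepaRG, 48 h exposure, 8-pt half-log series from 100 uM, 0.5% DMSO vehicle, duplicates. Readout: TaqMan qRT-PCR mRNA, housekeeping-normalized (ACTB/GAPDH/POLR2A). Bidirectional curve fit vs DMSO baseline.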

[10] = read-out: Insulin-like growth factor-binding protein 1 (IGFBP1), IGFBP1 (gene 3484); assay: LTEA_HepaRG_IGFBP1: Life Technologies and Expression Analysis (LTEA) Assay for Insulin-like growth factor-binding protein 1 (IGFBP1) using HepaRG (AID 2283508)
How it was run: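 qRT-PCR mRNA read-out (TaqMan, Fluidigm array), normalised to three housekeeping genes; HepaRG cells, 48 h exposure, 8-pt half-log series from 100 uM, 0.5% DMSO vehicle; bidirectional curve fit vs DMSO baseline.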

[11] = read-out: Interleukin 6 (IL6), IL6 (gene 3569); assay: LTEA_HepaRG_IL6: Life Technologies and Expression Analysis (LTEA) Assay for Interleukin 6 (IL6) using HepaRG (AID 2283509)
How it was run: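 HepaRG, ~100,000 cells/well, 48 h pre-culture; serum-free induction medium; cmpd 8-pt half-log from 100 uM, 0.5% DMSO, duplicate, 48 h. Lysis in RLT, TaqMan qRT-PCR; gain or loss vs DMSO.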

[12] = read-out: Interleukin 6 Receptor (IL6R), IL6R (gene 3570); assay: LTEA_HepaRG_IL6R: Life Technologies and Expression Analysis (LTEA) Assay for Interleukin 6 Receptor (IL6R) using HepaRG (AID 2283510)
How it was run: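 Differentiated human HepaRG cells, plated 48 h then switched to serum-free induction medium, were dosed in duplicate for 48 h at eight half-log concentrations up to 100 uM in 0.5% DMSO. IL6R mRNA quantified by qRT-PCR, normalized to ACTB/GAPDH/POLR2A; bidirectional fit versus DMSO.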

[13] = read-out: Potassium channel subfamily K member 1 (KCNK1), KCNK1 (gene 3775); assay: LTEA_HepaRG_KCNK1: Life Technologies and Expression Analysis (LTEA) Assay for Potassium channel subfamily K member 1 (KCNK1) using HepaRG (AID 2283511)
How it was run: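 Gain or loss of KCNK1 mRNA is the read-out, quantified by qRT-PCR against three housekeeping genes after 48 h chemical treatment of human HepaRG liver cells. Concentrations ran from 100 uM downward in half-log steps, vehicle 0.5% DMSO.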

[14] = read-out: Keratin 19 (KRT19), KRT19 (gene 3880); assay: LTEA_HepaRG_KRT19: Life Technologies and Expression Analysis (LTEA) Assay for Keratin 19 (KRT19) using HepaRG (AID 2283512)
How it was run: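 HepaRG, 48 h chemical exposure, 8-pt half-log CRC from 100 uM, 0.5% DMSO vehicle, duplicates. Readout: TaqMan qRT-PCR of KRT19 mRNA, housekeeping-normalized (ACTB/GAPDH/POLR2A). Bidirectional fit vs DMSO baseline.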

[15] = read-out: JUN Transcription Factor, JUN (gene 3725); assay: LTEA_HepaRG_JUN: Life Technologies and Expression Analysis (LTEA) Assay for JUN Transcription Factor using HepaRG (AID 2283513)
How it was run: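 Differentiated HepaRG cells were exposed to chemicals for 48 h in serum-free induction medium, 8 concentrations from 100 uM in half-log steps, 0.5% DMSO vehicle, in duplicate. JUN mRNA was quantified by TaqMan qRT-PCR, normalized to ACTB, GAPDH, POLR2A.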

[16] = read-out: Lipase C (LIPC), LIPC (gene 3990); assay: LTEA_HepaRG_LIPC: Life Technologies and Expression Analysis (LTEA) Assay for Lipase C (LIPC) using HepaRG (AID 2283514)
How it was run: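 Read-out is LIPC transcript level by TaqMan qRT-PCR, normalized to three housekeeping genes, after 48 h chemical treatment of human HepaRG liver cells. Curves span eight concentrations topping at 100 uM; activity in either direction scored relative to 0.5% DMSO.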

[17] = read-out: Lipoprotein lipase (LPL), LPL (gene 4023); assay: LTEA_HepaRG_LPL: Life Technologies and Expression Analysis (LTEA) Assay for Lipoprotein lipase (LPL) using HepaRG (AID 2283515)
How it was run: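 Read-out is LPL transcript level by qRT-PCR, normalized to three housekeeping genes and fitted bidirectionally against the DMSO control. Human HepaRG cells received chemicals for 48 h at up to 100 uM.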

[18] = read-out: MicroRNA 122 (MIR122), gene 406906; assay: LTEA_HepaRG_MIR122: Life Technologies and Expression Analysis (LTEA) Assay for MicroRNA 122 (MIR122) using HepaRG (AID 2283516); also: the transcript read is the microRNA miR-122
How it was run: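 Differentiated human HepaRG cells were exposed 48 h in serum-free induction medium to eight half-log concentrations (top 100 uM, 0.5% DMSO). Transcript level was measured by TaqMan qRT-PCR, normalized to ACTB, GAPDH and POLR2A, and fitted bidirectionally versus DMSO.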

[19] = read-out: Glutamate-cysteine ligase catalytic (GCLC), GCLC (gene 2729); assay: LTEA_HepaRG_GCLC: Life Technologies and Expression Analysis (LTEA) Assay for Glutamate-cysteine ligase catalytic (GCLC) using HepaRG (AID 2283498)
How it was run: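 Read-out is GCLC transcript level by Fluidigm-based TaqMan qRT-PCR, normalized to three housekeeping genes and fitted in both directions relative to 0.5% DMSO. Human HepaRG cells received chemicals for 48 h, up to 100 uM.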

Measured: outcome

Sequence of Hypoxia-inducible factor 1-alpha (Homo sapiens) (Q16665 whole entry, looked up): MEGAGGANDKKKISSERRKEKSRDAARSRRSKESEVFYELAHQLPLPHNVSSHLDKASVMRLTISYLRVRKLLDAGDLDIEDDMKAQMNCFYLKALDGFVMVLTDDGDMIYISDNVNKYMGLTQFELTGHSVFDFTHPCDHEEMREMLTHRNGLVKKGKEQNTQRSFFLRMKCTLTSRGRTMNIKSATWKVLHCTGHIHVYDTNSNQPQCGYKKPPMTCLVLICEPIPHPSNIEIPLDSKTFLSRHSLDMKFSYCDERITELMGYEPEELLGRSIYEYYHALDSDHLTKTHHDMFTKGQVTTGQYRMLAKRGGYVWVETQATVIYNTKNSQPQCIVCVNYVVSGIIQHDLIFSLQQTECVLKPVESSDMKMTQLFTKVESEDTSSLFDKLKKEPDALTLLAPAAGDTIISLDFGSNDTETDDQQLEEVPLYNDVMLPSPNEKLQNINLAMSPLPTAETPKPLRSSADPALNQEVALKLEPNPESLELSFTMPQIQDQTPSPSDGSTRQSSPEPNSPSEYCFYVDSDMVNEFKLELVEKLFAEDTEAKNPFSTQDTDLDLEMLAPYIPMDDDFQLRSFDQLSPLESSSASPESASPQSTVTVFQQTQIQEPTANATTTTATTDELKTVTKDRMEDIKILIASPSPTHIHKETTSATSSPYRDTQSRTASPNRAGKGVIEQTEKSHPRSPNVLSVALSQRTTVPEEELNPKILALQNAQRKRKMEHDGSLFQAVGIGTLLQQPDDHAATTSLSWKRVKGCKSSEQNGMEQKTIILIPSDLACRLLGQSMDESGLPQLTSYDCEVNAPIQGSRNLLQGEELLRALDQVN

CCNc1ccccc1
not listed: [19]
inactive: all other assays above

O=C(O)c1cc(N=Nc2ccc(S(=O)(=O)Nc3ccccn3)cc2)ccc1O
not listed: [4] | [6] | [10]
inactive: all other assays above

On1ccccc1=S
not listed: [5] | [6]
inactive: all other assays above

COC(=O)c1c(Cl)c(Cl)c(C(=O)OC)c(Cl)c1Cl
not listed: [5] | [6]
inactive: all other assays above
